Experimental data: the supplement of paper PMC6555819

How the values were obtained:
Assay in all cases: PBM binding z-score (relative to random genomic background probes); higher = stronger binding; sequences stand for … in GC…GCGATTGACAGCGTAGAATGAAGG
[1] = system: FXR:RXRa (NR concentration 270 nM, RXRa partner concentration 90 nM)
Outline: (§1)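 For binding z-scores, the reference was random background probes on custom Agilent 4×180K protein-binding microarrays. These arrays were incubated 1 h with ligand-free nuclear receptor dimers in PBS pH 7.4, 2% milk, 0.02% Triton X-100, 1 mM DTT, 0.2 mg/mL BSA and 0.4 mg/ml salmon testes DNA. Fluorescence was scanned after antibody detection of each partner (one per run) and regression-normalized.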

[2] = system: LXRa:RXRa (NR concentration 270 nM, RXRa partner concentration 90 nM)
Outline: as §1

[3] = system: LXRa homodimer (NR concentration 270 nM)
Outline: as §1

[4] = system: LXRb:RXRa (NR concentration 270 nM, RXRa partner concentration 90 nM)
Outline: as §1

[5] = system: LXRb homodimer (NR concentration 270 nM)
Outline: as §1

[6] = system: PPARa:RXRa (NR concentration 270 nM, RXRa partner concentration 90 nM)
Outline: as §1

[7] = system: PPARg:RXRa (NR concentration 180 nM, RXRa partner concentration 90 nM)
Outline: as §1

[8] = system: PPARg:RXRa 270nM:90nM, anti-RXR (NR concentration 270 nM, RXRa partner concentration 90 nM)
Outline: as §1

[9] = system: PPARg:RXRa 30nM:10nM, anti-RXR (NR concentration 30 nM, RXRa partner concentration 10 nM)
Outline: as §1

[10] = system: PPARg:RXRa 90nM:30nM, anti-RXR (NR concentration 90 nM, RXRa partner concentration 30 nM)
Outline: as §1

CGAACTAGGTCAGAACAGGACACTGAAGGATGAT
PBM binding z-score [1]: 1.48 | PBM binding z-score [2]: 1.37 | PBM binding z-score [3]: 0.372 | PBM binding z-score [4]: 0.71 | PBM binding z-score [5]: -0.177 | PBM binding z-score [6]: 3.15 | PBM binding z-score [7]: 5.08 | PBM binding z-score [8]: 4.56 | PBM binding z-score [9]: 1.8 | PBM binding z-score [10]: 3.43

CAAACTAGGTCACCGGAAGGTCACAGTCCGCATG
PBM binding z-score [1]: 6.17 | PBM binding z-score [2]: 5.52 | PBM binding z-score [3]: 4.03 | PBM binding z-score [4]: 4.77 | PBM binding z-score [5]: 1.26 | PBM binding z-score [6]: 5.9 | PBM binding z-score [7]: 9.97 | PBM binding z-score [8]: 7.71 | PBM binding z-score [9]: 6.06 | PBM binding z-score [10]: 7.55

CAAACTAGGTCACAGGTCAAAGTCGAGCCAACCA
PBM binding z-score [1]: 6.7 | PBM binding z-score [2]: 5.19 | PBM binding z-score [3]: 3.25 | PBM binding z-score [4]: 4.68 | PBM binding z-score [5]: 1.16 | PBM binding z-score [6]: 6.88 | PBM binding z-score [7]: 12.3 | PBM binding z-score [8]: 9.67 | PBM binding z-score [9]: 10.4 | PBM binding z-score [10]: 11

GCTTATAGATCAAGGTTAAGAAAGACTAAGCTAA
PBM binding z-score [1]: 0.198 | PBM binding z-score [2]: 0.766 | PBM binding z-score [3]: -0.148 | PBM binding z-score [4]: 0.438 | PBM binding z-score [5]: -0.382 | PBM binding z-score [6]: 1.4 | PBM binding z-score [7]: 0.991 | PBM binding z-score [8]: 1.57 | PBM binding z-score [9]: 0.403 | PBM binding z-score [10]: 1.13

GATACAGGGTCAAGGCCAGGGTACGCGTATTGAT
PBM binding z-score [1]: 6.68 | PBM binding z-score [2]: 4.26 | PBM binding z-score [3]: -0.139 | PBM binding z-score [4]: 3.62 | PBM binding z-score [5]: -0.397 | PBM binding z-score [6]: 5.82 | PBM binding z-score [7]: 5.63 | PBM binding z-score [8]: 5.3 | PBM binding z-score [9]: 2.2 | PBM binding z-score [10]: 4.46

CCTACTGCGCCATTCAGAGGTCATTGATCATATG
PBM binding z-score [1]: 3.32 | PBM binding z-score [2]: 4.74 | PBM binding z-score [3]: 7.35 | PBM binding z-score [4]: 4.35 | PBM binding z-score [5]: 1.54 | PBM binding z-score [6]: 3.8 | PBM binding z-score [7]: 0.615 | PBM binding z-score [8]: 1.89 | PBM binding z-score [9]: 0.275 | PBM binding z-score [10]: 0.91

TCTAGTTGGTTAAAGGTCACACACTCGAAATGCG
PBM binding z-score [1]: 5.51 | PBM binding z-score [2]: 5.54 | PBM binding z-score [3]: 4.45 | PBM binding z-score [4]: 5.47 | PBM binding z-score [5]: 2.22 | PBM binding z-score [6]: 6.63 | PBM binding z-score [7]: 9.55 | PBM binding z-score [8]: 8.64 | PBM binding z-score [9]: 8.96 | PBM binding z-score [10]: 9.31

ACTCGGAGGACAAAGGTCAGTGCTACGCCAGTGA
PBM binding z-score [1]: 3.58 | PBM binding z-score [2]: 3.67 | PBM binding z-score [3]: 1.45 | PBM binding z-score [4]: 2.94 | PBM binding z-score [5]: 0.443 | PBM binding z-score [6]: 4.64 | PBM binding z-score [7]: 6.76 | PBM binding z-score [8]: 6.58 | PBM binding z-score [9]: 5.31 | PBM binding z-score [10]: 7.31

AGAATGAGGTTAAGATCACGGAAACAGAATACAT
PBM binding z-score [1]: 2.44 | PBM binding z-score [2]: 1.8 | PBM binding z-score [3]: 0.0665 | PBM binding z-score [4]: 1.91 | PBM binding z-score [5]: 0.115 | PBM binding z-score [6]: 3.74 | PBM binding z-score [7]: 2.6 | PBM binding z-score [8]: 2.66 | PBM binding z-score [9]: 1.17 | PBM binding z-score [10]: 2.11

AGAATGAGGTTACCAAAGATCAGGCAAACGCTTG
PBM binding z-score [1]: 1.67 | PBM binding z-score [2]: 5.94 | PBM binding z-score [3]: -0.392 | PBM binding z-score [4]: 3.24 | PBM binding z-score [5]: -0.531 | PBM binding z-score [6]: 3.41 | PBM binding z-score [7]: 2.77 | PBM binding z-score [8]: 2.57 | PBM binding z-score [9]: 0.868 | PBM binding z-score [10]: 1.84

CCTACTGGTCCAAAAAGGTCATTGATGCCGATAA
PBM binding z-score [1]: 3.82 | PBM binding z-score [2]: 4.66 | PBM binding z-score [3]: 3.95 | PBM binding z-score [4]: 4.54 | PBM binding z-score [5]: 1.21 | PBM binding z-score [6]: 4.72 | PBM binding z-score [7]: 1.53 | PBM binding z-score [8]: 2.98 | PBM binding z-score [9]: 0.82 | PBM binding z-score [10]: 2.04

CGAACTAGGTCACAGAGGTCAAAGTCCGTGCGTA
PBM binding z-score [1]: 7.51 | PBM binding z-score [2]: 6.91 | PBM binding z-score [3]: 7.06 | PBM binding z-score [4]: 6.5 | PBM binding z-score [5]: 1.96 | PBM binding z-score [6]: 6.56 | PBM binding z-score [7]: 10.2 | PBM binding z-score [8]: 8.5 | PBM binding z-score [9]: 7.02 | PBM binding z-score [10]: 8.62
